TROY NFkB inh: blocks TROY-dependent signaling in reporter cells; Q293 LMP1-TROYcd NF-kB luciferase reporter, 4 h; inhibition, % at 10 µM; 360,000 compounds, 0.98% hits; AID 1347056;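 active means compounds whose plate-normalised and pattern-corrected inhibition of the luciferase reporter signal at the single screening dose is 50% or more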
TWEAK Fn14 block: inhibitors of TWEAK-Fn14 interaction signaling | TWEAK-stimulated Fn14 reporter cells, luciferase luminescence, 8 h | inhibition, % at 10 µM | 360,000 compounds, 2% hits | AID 1159606; in the data active means inhibition above about 50%
Peg3 promoter: reduces Peg3 promoter-driven luciferase expression in HeLa | HeLa PEG-Prom luciferase reporter, luminescence, overnight | inhibition, % at 20 µM | 360,000 compounds, 1.7% hits | AID 588405;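 active means inhibition of at least 50% at 20 µM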
KKLEB cytotox: reduces viability of KKLEB cystic fibrosis airway cells; activity change (cytotoxicity), % at 5 µM; AID 602141; 360,000 compounds, 0.36% hits; KKLEB CF airway cells viability, ATPlite luminescence, overnight; active compounds read low; cells stimulated with P. aeruginosa culture filtrate;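 active means corrected activity change at or below -50% at 5 µM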
HIF-2a block: blocks HIF-2a reporter activity. 360,000 compounds, 0.72% hits. 786-0 RCC cells HIF-2a reporter, luciferase luminescence, overnight. inhibition, % at 18.8 µM;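 active means inhibition of the luminescence signal of 40% or more relative to plate controls, in a single-dose primary screen at 18.75 µM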
CF NFkB inh: blocks PAF-induced NF-kB reporter in cystic fibrosis cells. KKLEB NF-kB-GFP reporter, GFP fluorescence overnight. inhibition, % at 5 µM. 360,000 compounds, 0.86% hits. AID 588850;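 active means at least 50% inhibition at 5 µM, scaled per plate between neutral and stimulator controls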;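 further: PAF is a Pseudomonas aeruginosa culture filtrate used as stimulus; plate controls were PAF-stimulated DMSO wells for no effect and unstimulated DMSO wells for full effect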
CF NFkB inh conf: CF NF-kB inhibition confirmation, single concentration | shares compounds with CF NFkB inh | KKLEB CF airway cells, PAF-induced NF-kB-GFP fluorescence, overnight | inhibition, % at 5 µM | 1,300 compounds, 64% hits; in the data active means inhibition above about 40%;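 further: stimulus PAF is a Pseudomonas aeruginosa filtrate and not platelet activating factor; plate controls were DMSO wells with stimulus for no effect and unstimulated DMSO wells for full effect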
Mdm2 MdmX conf: confirmation of inhibitors of human Mdm2/MdmX interaction, set 2; shares compounds with HIF-2a block; inhibition, % at 8 µM; 740 compounds, 99% hits; SaOS-2 split-luciferase Mdm2/MdmX complementation, luminescence;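 active means mean inhibition of the luminescence signal across two replicates at or above 26 percent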
Target sequence (O15151 whole entry, looked up): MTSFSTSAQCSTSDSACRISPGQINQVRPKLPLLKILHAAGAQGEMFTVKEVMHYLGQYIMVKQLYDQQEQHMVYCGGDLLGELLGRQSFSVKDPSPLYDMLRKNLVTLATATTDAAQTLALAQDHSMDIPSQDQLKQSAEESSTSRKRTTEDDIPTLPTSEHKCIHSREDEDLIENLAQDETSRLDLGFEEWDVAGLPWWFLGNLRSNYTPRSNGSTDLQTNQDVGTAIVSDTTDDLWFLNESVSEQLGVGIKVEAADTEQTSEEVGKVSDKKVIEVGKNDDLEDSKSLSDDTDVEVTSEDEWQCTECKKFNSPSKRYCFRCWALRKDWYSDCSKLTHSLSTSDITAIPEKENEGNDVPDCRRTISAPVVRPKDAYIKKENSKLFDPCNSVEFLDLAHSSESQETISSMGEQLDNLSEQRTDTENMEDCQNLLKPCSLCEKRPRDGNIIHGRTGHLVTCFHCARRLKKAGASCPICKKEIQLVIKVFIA
Target sequence (Q00987 whole entry, looked up): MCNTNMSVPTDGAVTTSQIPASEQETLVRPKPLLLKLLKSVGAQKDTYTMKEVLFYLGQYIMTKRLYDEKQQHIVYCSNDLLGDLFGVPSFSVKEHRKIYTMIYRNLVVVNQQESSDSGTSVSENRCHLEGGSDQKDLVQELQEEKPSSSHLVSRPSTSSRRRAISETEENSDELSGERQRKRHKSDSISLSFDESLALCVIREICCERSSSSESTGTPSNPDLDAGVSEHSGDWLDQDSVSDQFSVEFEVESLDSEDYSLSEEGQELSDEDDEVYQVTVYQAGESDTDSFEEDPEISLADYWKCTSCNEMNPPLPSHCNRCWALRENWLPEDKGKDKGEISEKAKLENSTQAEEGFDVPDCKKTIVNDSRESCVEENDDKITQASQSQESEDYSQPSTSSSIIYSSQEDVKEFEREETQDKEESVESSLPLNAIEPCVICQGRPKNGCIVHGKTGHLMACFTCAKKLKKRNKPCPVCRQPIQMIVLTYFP
HIF-2a conf: confirmation of HIF-2a inhibitors; shares compounds with HIF-2a block; 786-0 RCC cells, HIF-2a luciferase reporter luminescence, overnight; inhibition, % at 18.8 µM; 1,800 compounds, 56% hits;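 active means mean inhibition across four replicates of at least 40 percent at the single tested concentration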
HIF-1a counter: inhibits HIF-1a reporter, a counter-screen for HIF-2a inhibitors. shares compounds with HIF-2a block. MiaPaCa-2 HIF-1a luciferase reporter, desferoxamine, overnight. inhibition, % at 18.8 µM. 1,800 compounds, 72% hits;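 active means mean inhibition of the reporter signal across four replicates at the single tested dose of 50% or more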
* marks the source's active call; other numbers are inactive results. Rows were chosen to be rich in hits. Some 4% of all compounds tested hit in one or more screens of this group.

Screening CN1CCN(S(=O)(=O)c2ccc(Sc3nnnn3-c3ccccc3)c([N+](=O)[O-])c2)CC1 returned TROY NFkB inh 40, TWEAK Fn14 block 100*, Peg3 promoter 91*, KKLEB cytotox -30, HIF-2a block 67*, CF NFkB inh 88*, CF NFkB inh conf 64*, Mdm2 MdmX conf 102*, HIF-2a conf 39 and HIF-1a counter 100*.
COc1ccccc1N(C)S(=O)(=O)c1ccc(C)c(C(=O)N2CCCCCC2)c1 was read as TROY NFkB inh 4, TWEAK Fn14 block -2, Peg3 promoter 36, KKLEB cytotox -1, HIF-2a block 11 and CF NFkB inh 5.
Screening COc1ccc(C(NC(=O)C2CCN(CCOc3ccc(Cl)cc3Cl)CC2)c2ccccc2C)cn1 (stereo not drawn) returned TROY NFkB inh 32, TWEAK Fn14 block -18, Peg3 promoter 1, KKLEB cytotox -24, HIF-2a block -17 and CF NFkB inh 13.
O=C(Nc1cccnc1)c1ccc(Cl)c(S(=O)(=O)N2CCc3ccccc32)c1 was read as TROY NFkB inh 34, TWEAK Fn14 block 23, Peg3 promoter 21, KKLEB cytotox -5, HIF-2a block 19 and CF NFkB inh -4.
`COc1ccc(-c2cc(=O)oc3cc(OC(=O)C4CCCCC4)c(Cl)cc23)cc1` gave TROY NFkB inh 58*, TWEAK Fn14 block 84*, Peg3 promoter 16, KKLEB cytotox -16, HIF-2a block 16, CF NFkB inh 88*, CF NFkB inh conf 93* and Mdm2 MdmX conf 91*.
COc1ccc(OC)c(-n2c(SCC(=O)Nc3cc(C)on3)nnc2-c2c[nH]c3ccccc23)c1 was read as TROY NFkB inh -24, TWEAK Fn14 block -34, Peg3 promoter 6, KKLEB cytotox -3, HIF-2a block -13 and CF NFkB inh 7.
For CN(C(=O)c1cc(S(=O)(=O)N2CCCCC2)c[nH]1)C1CCCCC1 the results were TROY NFkB inh 0, TWEAK Fn14 block -3, Peg3 promoter 15, KKLEB cytotox -12, HIF-2a block 19 and CF NFkB inh -3.
Screening CC1CCCCC1NC(=O)/C(C#N)=C/c1ccccc1F (stereo not drawn) returned TROY NFkB inh 30, TWEAK Fn14 block 70*, Peg3 promoter 96*, KKLEB cytotox -14, HIF-2a block 88*, CF NFkB inh 26, HIF-2a conf 81* and HIF-1a counter 106*.
O=C(Nc1cccc(Cl)c1)Nc1nc(-c2ccc(Cl)cc2)cs1 was read as TWEAK Fn14 block 25, Peg3 promoter -31, KKLEB cytotox -17, HIF-2a block -77 and CF NFkB inh -9.
Cc1ccccc1CS(=O)(=O)c1ncc(Cl)c(C(=O)Nc2ccc(F)cc2)n1 was read as TROY NFkB inh 78*, TWEAK Fn14 block 82*, Peg3 promoter 108*, KKLEB cytotox -99*, HIF-2a block 93*, CF NFkB inh 89*, Mdm2 MdmX conf 103*, HIF-2a conf 74* and HIF-1a counter 51*.
Screening C[C@@H]1CN([C@H](C)CO)S(=O)(=O)c2ccc(Br)cc2O[C@@H]1CN(C)C(=O)Nc1ccc(C(F)(F)F)cc1 returned TROY NFkB inh 20, TWEAK Fn14 block 20, Peg3 promoter 20, KKLEB cytotox -17, HIF-2a block 7 and CF NFkB inh 10.
`O=C(C=Cc1ccccc1Cl)c1ccccc1` gave TROY NFkB inh -46, TWEAK Fn14 block -3, Peg3 promoter 3, KKLEB cytotox 1, HIF-2a block -96 and CF NFkB inh 15.
`N#Cc1c(Oc2ccc3ccccc3c2)sc(C(=O)c2ccccc2)c1N` gave TROY NFkB inh 5, TWEAK Fn14 block 40, Peg3 promoter 48, KKLEB cytotox -15, HIF-2a block 42*, CF NFkB inh 51*, CF NFkB inh conf -102, HIF-2a conf 17 and HIF-1a counter -82.
Screening Cc1ccccc1NC(=O)COC(=O)c1ccc(S(C)(=O)=O)c([N+](=O)[O-])c1 returned TROY NFkB inh 1, TWEAK Fn14 block 33, Peg3 promoter 89*, KKLEB cytotox -20, HIF-2a block 93*, CF NFkB inh 53*, CF NFkB inh conf 27, HIF-2a conf 15 and HIF-1a counter 0.
CCN1CCN(Cc2ccc(NC(=O)c3ccc(C)c(NC(=O)N4CCNC4=O)c3)cc2C(F)(F)F)CC1 was read as TROY NFkB inh 12, TWEAK Fn14 block -65, Peg3 promoter 0, KKLEB cytotox -1, HIF-2a block 3, CF NFkB inh 50* and CF NFkB inh conf 60*.
For COc1ccc(OC)c(S(=O)(=O)NCC(c2ccco2)S(=O)(=O)c2ccccc2)c1 (stereo not drawn) the results were TROY NFkB inh -8, TWEAK Fn14 block 2, Peg3 promoter 4, KKLEB cytotox 12, HIF-2a block 2, CF NFkB inh 50* and CF NFkB inh conf 24.
`O=C(Oc1cccc(Nc2ncnc3ccccc23)c1)c1cccnc1` gave TROY NFkB inh 15, TWEAK Fn14 block 9, Peg3 promoter -3, KKLEB cytotox -6, HIF-2a block -10 and CF NFkB inh 18.
`COc1ccc(CCNC(=O)c2ccc(-c3cccc([N+](=O)[O-])c3)o2)cc1OC` gave TROY NFkB inh 7, TWEAK Fn14 block 12, Peg3 promoter 15, KKLEB cytotox -14, HIF-2a block -19 and CF NFkB inh -21.
For CSc1ncc(Cl)c(C(=O)Nc2ccc(NC(C)=O)cc2)n1 the results were TROY NFkB inh 8, TWEAK Fn14 block -3, Peg3 promoter -4, KKLEB cytotox 8, HIF-2a block -5 and CF NFkB inh -16.
`CN(c1ccccc1)c1ccc(/C=C/[N+](=O)[O-])cc1` gave TROY NFkB inh 89*, TWEAK Fn14 block 103*, Peg3 promoter 103*, KKLEB cytotox -9, HIF-2a block 92*, CF NFkB inh 65*, CF NFkB inh conf -23, HIF-2a conf 85* and HIF-1a counter 105*.

High-throughput results from PubChem BioAssay.
